# Assay results reported in the supplement of paper PMC12067093, “Discovery and optimisation of a covalent ligand for TRIM25 and its application to targeted protein ubiquitination” (Chemical Science, 2025).
# The full data set covers some 21,000 targets. This sample favours those with the largest changes.
# Legend:
# [1] = target: SARS_P49591_431_VEFVHMLNATMCATTR (UniProt P49591); test: probe-labelled cysteine peptide fold change vs DMSO (competition) (log2 fold change); higher = less target engagement (more negative = stronger competition); settings: THP-1, incubation time: 4 h
# Chain of UniProt P49591 (P49591 whole entry, looked up): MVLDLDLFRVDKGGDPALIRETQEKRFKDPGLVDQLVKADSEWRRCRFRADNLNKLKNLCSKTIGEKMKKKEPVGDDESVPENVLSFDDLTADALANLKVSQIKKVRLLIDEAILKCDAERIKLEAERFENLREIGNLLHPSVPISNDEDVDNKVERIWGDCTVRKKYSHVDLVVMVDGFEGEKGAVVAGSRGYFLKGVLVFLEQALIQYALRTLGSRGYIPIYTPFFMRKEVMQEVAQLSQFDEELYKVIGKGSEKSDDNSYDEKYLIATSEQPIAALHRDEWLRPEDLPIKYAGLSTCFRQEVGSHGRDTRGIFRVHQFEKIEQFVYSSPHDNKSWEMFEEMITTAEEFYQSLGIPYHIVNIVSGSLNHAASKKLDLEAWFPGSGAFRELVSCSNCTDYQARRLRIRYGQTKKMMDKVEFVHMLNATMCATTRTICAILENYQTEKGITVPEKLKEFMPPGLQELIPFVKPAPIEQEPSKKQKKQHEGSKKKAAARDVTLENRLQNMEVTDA
# [2] = target: SLFN11_Q7Z7L1_842_VVQLSDACDMLGDHIVLDSVRR (UniProt Q7Z7L1); test: as above; settings: THP-1, incubation time: 4 h
# Chain of UniProt Q7Z7L1 (Q7Z7L1 whole entry, looked up): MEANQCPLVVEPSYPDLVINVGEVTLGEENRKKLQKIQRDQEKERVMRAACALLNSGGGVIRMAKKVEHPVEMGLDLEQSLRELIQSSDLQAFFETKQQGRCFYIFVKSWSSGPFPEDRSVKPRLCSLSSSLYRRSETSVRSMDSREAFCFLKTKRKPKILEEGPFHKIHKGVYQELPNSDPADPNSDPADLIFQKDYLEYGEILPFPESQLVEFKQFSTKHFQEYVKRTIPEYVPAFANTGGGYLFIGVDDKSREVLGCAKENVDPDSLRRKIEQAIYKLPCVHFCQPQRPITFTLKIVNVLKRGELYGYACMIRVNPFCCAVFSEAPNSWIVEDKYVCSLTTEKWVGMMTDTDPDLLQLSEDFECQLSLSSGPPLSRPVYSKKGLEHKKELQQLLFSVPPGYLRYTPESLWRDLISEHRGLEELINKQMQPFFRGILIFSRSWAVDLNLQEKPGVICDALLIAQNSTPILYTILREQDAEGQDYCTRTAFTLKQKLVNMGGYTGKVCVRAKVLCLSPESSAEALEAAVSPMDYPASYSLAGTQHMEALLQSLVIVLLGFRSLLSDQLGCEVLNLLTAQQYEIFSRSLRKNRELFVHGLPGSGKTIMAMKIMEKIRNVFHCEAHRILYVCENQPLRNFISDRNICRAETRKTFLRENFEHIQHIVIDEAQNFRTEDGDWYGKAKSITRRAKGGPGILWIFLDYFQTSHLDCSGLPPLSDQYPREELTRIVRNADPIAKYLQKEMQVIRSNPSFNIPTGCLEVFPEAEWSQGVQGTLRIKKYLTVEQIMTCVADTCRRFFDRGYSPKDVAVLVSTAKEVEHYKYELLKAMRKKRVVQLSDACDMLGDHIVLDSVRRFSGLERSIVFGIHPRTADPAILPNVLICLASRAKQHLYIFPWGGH
# 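Also: competitive chemoproteomic profiling in live THP-1 cells with an iodoacetamide desthiobiotin (IA-DTB) probe, comparing probe-labelled peptide intensities in compound-treated cells against DMSO-treated controls.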
smiles,measurement,setting,value
CC1Cc2ccccc2N1C(=O)C1CCCN(C(=O)CCl)C1 (mixture of isomers) [TRIM25 ligand 11 (diastereomer mixture)],probe-labelled cysteine peptide fold change,[1]; 10 µM,0.102
same,probe-labelled cysteine peptide fold change,[1]; 50 µM,0.113
same,probe-labelled cysteine peptide fold change,[2]; 10 µM,0.174
same,probe-labelled cysteine peptide fold change,[2]; 50 µM,0.0323
